Records with an inconclusive call do not appear. A call without a number means that no potency is given here. Calls of active or inactive are those of the source. Calls follow the shape of the dose curve; as a rule, active = well fitted inhibition curve with a large enough effect; inconclusive = small, poorly fitted or top-dose-only effect; inactive = flat fitted curve, though single readings scatter.
What follows are compounds tested on HACAT (assay: qHTS assay to identify novel small-molecules to repurpose for Merkel cell carcinoma treatment (AID 1296009; also: nearly all actives have a fitted effect of over 60% in size)). Details: MCC and control cell lines, CellTiter-Glo viability, 72 h; at 44.8 µM (top of the series) unless noted.
In short: (§1)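 After compound transfer in DMSO, plates were kept 72 hr at 37 degree celsius. Luminescent ATP signal from CellTiter-Glo served as viability measure, normalized against DMSO and no-cell controls.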
With `Nc1ccc(O)c(C(=O)O)c1` the outcome was “inactive”.
`CC(C(=O)O)c1ccc(C(=O)c2ccccc2)s1` (stereo unspecified) was tested, and the outcome was “inactive”.
`CC(C)(C)c1nnc(NS(=O)(=O)c2ccc(N)cc2)s1` was tested, and the outcome was “inactive”.
With `CN(C)CCn1nnnc1SCC1=C(C(=O)O)N2C(=O)[C@@H](NC(=O)Cc3csc(N)n3)[C@H]2SC1` the outcome was “inactive”.
With `COC(=O)Nc1nc2ccc(C(=O)C3CC3)cc2[nH]1` the outcome was “inactive”.
In the case of `Nc1ccc(C(=O)O)c(O)c1`, the outcome is reported as “inactive”.
In the case of `CN1[C@@H]2CC[C@H]1CC(OC(c1ccccc1)c1ccccc1)C2` (stereo partly specified), the outcome is reported as “inactive”.
With `CO[C@@]1(NC(=O)Cc2cccs2)C(=O)N2C(C(=O)O)=C(COC(N)=O)CS[C@@H]21` the outcome was “inactive”.
With `COc1ccnc2c1CCCCC2S(=O)c1nc2ccccc2[nH]1` (stereo unspecified) the outcome was “inactive”.
For `CC1(C)S[C@@H]2[C@H](NC(=O)[C@H](NC(=O)N3CCN(S(C)(=O)=O)C3=O)c3ccccc3)C(=O)N2[C@H]1C(=O)O`, the outcome was “inactive”.
With `O=C(Nc1ccc(C(=O)O)c(O)c1)c1ccccc1` the outcome was “inactive”.
In the case of `CCCCCCCC/C=C/C(=O)O`, the outcome is reported as “inactive”.
`COC(=O)[C@H]1[C@H]2C[C@@H]3c4[nH]c5cc(OC)ccc5c4CCN3C[C@H]2C[C@@H](OC(=O)/C=C/c2cc(OC)c(OC)c(OC)c2)[C@@H]1OC` was tested, and the outcome was “inactive [at 17.4 µM]”.
`C[N+]1(C)[C@@H]2CC(OC(=O)[C@H](CO)c3ccccc3)C[C@H]1[C@@H]1O[C@@H]12` (stereo partly specified) was tested, and the outcome was “inactive”.
In the case of `COc1cc(/C=C/C(=O)N2CCN(CC(=O)N3CCCC3)CC2)cc(OC)c1OC`, the outcome is reported as “inactive”.

Each compound was assayed on HEK293T in the same assay as above. Details: MCC and control cell lines, CellTiter-Glo viability, 72 h; at 44.8 µM (top of the series) unless noted.
In short: as §1
`CO[C@@]1(NC(=O)Cc2cccs2)C(=O)N2C(C(=O)O)=C(COC(N)=O)CS[C@@H]21` was tested, and the outcome was “inactive”.
For `O=C(Nc1ccc(C(=O)O)c(O)c1)c1ccccc1`, the outcome was “inactive”.
With `CC(=O)SCC(CC(=O)c1ccc(C)cc1)C(=O)O` (stereo unspecified) the outcome was “inactive”.
With `C[N+]1(C)[C@@H]2CC(OC(=O)[C@H](CO)c3ccccc3)C[C@H]1[C@@H]1O[C@@H]12` (stereo partly specified) the outcome was “inactive”.
For `Cc1ccc2c(n1)Oc1ccc(C(C)C(=O)OCC(=O)N(C)C)cc1C2` (stereo unspecified), the outcome was “inactive”.
With `CCNc1nc2c(ncn2[C@H]2C[C@H](O)[C@@H](CO)O2)c(=O)[nH]1` the outcome was “inactive”.

Each compound was assayed on MCC-13 in the same assay as above. Details: MCC and control cell lines, CellTiter-Glo viability, 72 h; series mostly up to 46 µM.
In short: as §1
`Nc1ccc(O)c(C(=O)O)c1` was tested, and the Potency was “inactive”.
In the case of `CC(C(=O)O)c1ccc(C(=O)c2ccccc2)s1` (stereo unspecified), the Potency is reported as “inactive”.
`CC(C)(C)c1nnc(NS(=O)(=O)c2ccc(N)cc2)s1` was tested, and the Potency was “inactive”.
In the case of `CN(C)CCn1nnnc1SCC1=C(C(=O)O)N2C(=O)[C@@H](NC(=O)Cc3csc(N)n3)[C@H]2SC1`, the Potency is reported as “inactive”.
In the case of `c1ccc2sc(SSc3nc4ccccc4s3)nc2c1`, the Potency is reported as “inactive”.
For `COC(=O)Nc1nc2ccc(C(=O)C3CC3)cc2[nH]1`, the Potency was 7500 nM (active).
With `[O-][n+]1ccccc1SSc1cccc[n+]1[O-]` the Potency was 326 nM (active).
In the case of `Nc1ccc(C(=O)O)c(O)c1`, the Potency is reported as “inactive”.
In the case of `Cc1c(Nc2ncccc2C(=O)O)cccc1C(F)(F)F`, the Potency is reported as “inactive”.
`CO[C@@]1(NC(=O)Cc2cccs2)C(=O)N2C(C(=O)O)=C(COC(N)=O)CS[C@@H]21` was tested, and the Potency was “inactive”.
With `Nc1ccc([N+](=O)[O-])cc1O` the Potency was “inactive”.
For `O=C(O)Cc1ccc2c(c1)C(=O)c1ccccc1CO2`, the Potency was “inactive”.
For `COc1ccnc2c1CCCCC2S(=O)c1nc2ccccc2[nH]1` (stereo unspecified), the Potency was “inactive”.
In the case of `CCCCCCCCCCCCOCCO`, the Potency is reported as “inactive”.
In the case of `CCCSc1ccc2nc(NC(=O)OC)[nH]c2c1`, the Potency is reported as 1680 nM (active).
`O=C(/C=C/c1ccccc1)NCCO` was tested, and the Potency was “inactive”.
For `O=C(CCN1CCN(CCO)CC1)N1c2ccccc2Sc2ccc(C(F)(F)F)cc21`, the Potency was “inactive”.
For `CCOc1ccc2nc(S(N)(=O)=O)sc2c1`, the Potency was “inactive”.
`O=C(Nc1ccc(C(=O)O)c(O)c1)c1ccccc1` was tested, and the Potency was “inactive”.
`CCCCCCCC/C=C/C(=O)O` was tested, and the Potency was “inactive”.
For `CC(=O)SCC(CC(=O)c1ccc(C)cc1)C(=O)O` (stereo unspecified), the Potency was “inactive”.
`C[N+]1(C)[C@@H]2CC(OC(=O)[C@H](CO)c3ccccc3)C[C@H]1[C@@H]1O[C@@H]12` (stereo partly specified) was tested, and the Potency was “inactive”.
In the case of `Cc1ccc2c(n1)Oc1ccc(C(C)C(=O)OCC(=O)N(C)C)cc1C2` (stereo unspecified), the Potency is reported as “inactive”.
With `CCCCCCCCCCCCCCCC(=O)OC(C)C` the Potency was “inactive”.
With `COc1cccc2c1C(=O)c1c(O)c3c(c(O)c1C2=O)C[C@@](O)(C(=O)CO)C[C@@H]3O[C@H]1C[C@H](N)[C@H](O[C@@H]2CCCCO2)[C@H](C)O1` the Potency was 3760 nM (active).
Potency is read from the fitted curve at half-maximal effect.
